Experimental data as given in PubChem BioAssay AID743314 (Broad Institute, 2014).
Results with a measured potency or affinity are listed apart. Records with an inconclusive call do not appear. The source made the active and inactive calls.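 The calls were made as follows: active = fitted half-maximal concentration no higher than twice the top tested dose, in every repeat run; inconclusive = repeat runs disagree, poor fit, or flat partial inhibition; inactive = the rest.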

target: Endoplasmic reticulum aminopeptidase 1 (Homo sapiens) (UniProt Q9NZ08); assay: ERAP1 aminopeptidase inhibitors, dose response, biochemical, cherry-pick, set 2, plate reader (AID 743314); settings: Recombinant ERAP1, Leu-AMC fluorescence, 60 min; series mostly up to 11 µM; activity change, negative = inhibition: at the top concentration;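 also: 0% = neutral control wells and -100% = L-leucinethiol positive control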
Sequence (Q9NZ08 whole entry, looked up): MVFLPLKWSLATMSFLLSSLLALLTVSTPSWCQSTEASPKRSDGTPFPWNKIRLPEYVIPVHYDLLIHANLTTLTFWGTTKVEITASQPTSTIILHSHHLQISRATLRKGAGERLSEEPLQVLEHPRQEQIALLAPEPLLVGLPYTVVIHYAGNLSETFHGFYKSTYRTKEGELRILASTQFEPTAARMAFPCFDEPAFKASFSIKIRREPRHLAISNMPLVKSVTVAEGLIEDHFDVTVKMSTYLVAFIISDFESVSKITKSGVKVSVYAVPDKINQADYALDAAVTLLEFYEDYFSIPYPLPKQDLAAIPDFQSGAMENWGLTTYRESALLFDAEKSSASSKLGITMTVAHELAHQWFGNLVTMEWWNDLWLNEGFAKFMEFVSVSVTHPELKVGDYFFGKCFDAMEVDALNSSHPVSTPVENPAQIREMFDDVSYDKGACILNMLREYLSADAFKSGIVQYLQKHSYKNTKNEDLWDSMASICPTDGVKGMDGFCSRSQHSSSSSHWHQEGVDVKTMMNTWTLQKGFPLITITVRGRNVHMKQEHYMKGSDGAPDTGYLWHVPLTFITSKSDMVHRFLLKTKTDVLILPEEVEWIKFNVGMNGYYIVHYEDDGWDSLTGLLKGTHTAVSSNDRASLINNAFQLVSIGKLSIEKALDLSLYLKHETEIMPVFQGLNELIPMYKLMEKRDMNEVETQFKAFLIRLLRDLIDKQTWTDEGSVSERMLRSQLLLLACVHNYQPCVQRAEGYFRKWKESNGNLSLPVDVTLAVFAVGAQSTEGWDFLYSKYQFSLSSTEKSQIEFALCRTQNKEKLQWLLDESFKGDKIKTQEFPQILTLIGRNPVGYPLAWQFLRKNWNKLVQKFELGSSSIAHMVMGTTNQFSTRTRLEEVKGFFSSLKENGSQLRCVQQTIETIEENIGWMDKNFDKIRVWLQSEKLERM

Activity change, negative = inhibition, inactive:
CN(C(=O)CSc1nnc(C(F)(F)F)n1C)c1c(N)n(Cc2ccccc2)c(=O)[nH]c1=O 6.68%, CCn1c(SCC(=O)NCc2ccccc2)nnc1C(CO)NC(=O)c1ccccc1 (stereo not drawn) -14.3%, CC(=O)N(C)C[C@H]1Oc2cc(C#CC(C)C)ccc2S(=O)(=O)N([C@@H](C)CO)C[C@H]1C 37.2%, Cc1cc(C)n2nc(C(=O)N3CCN(c4ccc([N+](=O)[O-])cc4)CC3)nc2n1 -1.94%, CCOc1ccccc1OCCCC(=O)Nc1ccc(S(=O)(=O)Nc2cc(C)nc(C)n2)cc1 9.91%, C[C@H]1CN([C@@H](C)CO)C(=O)CCCn2cc(nn2)CO[C@@H]1CN(C)Cc1ccccc1 23.4% [at 5.6 µM], O=C(CSc1nnc2ccc(-c3ccc(F)cc3)nn12)N1CCCC1 1.64%, C/C=C/c1ccc([C@H]2[C@@H](CO)N(CC3CCOCC3)C23CN(S(=O)(=O)CC)C3)cc1 31.9%, O=C(CC1CC1)N1[C@H](CO)[C@H](c2ccccc2)C12CN(Cc1cc(F)ccc1F)C2 11.5%, CCN1CCN(CCCNC(=O)c2cc3c(s2)-c2ccccc2OC3)CC1 -21.4%, CCN(C(=O)COC(=O)c1cnc(C)cn1)C1CCS(=O)(=O)C1 (stereo not drawn) -8.22%, C[C@@H]1CN([C@H](C)CO)C(=O)c2cccc(NC(=O)Nc3ccccc3)c2O[C@@H]1CN(C)Cc1ccc(C(=O)O)cc1 54.7%, C[C@@H]1CN([C@@H](C)CO)C(=O)c2cc(NC(=O)CCN3CCOCC3)ccc2O[C@H]1CN(C)S(=O)(=O)c1ccccc1 22.1%, O=C(NCc1ccccc1Cl)c1cc(=O)[nH]c2ccccc12 -10.3%, O=C(O)[C@@H]1[C@@H](CO)[C@@H]2Cn3c(ccc(/C=C/c4ccccc4)c3=O)[C@@H]2N1Cc1ccc2c(c1)OCO2 3.6%, O=C(Nc1ccc(C(F)(F)F)cc1)N1[C@@H]2CNC[C@H]1C2c1ccc(-c2ccncc2)cc1 (stereo partly drawn) 42.7%, Cc1noc(C)c1NC(=O)N(C)C[C@H]1Oc2c(NC(=O)Nc3ccc(F)cc3)cccc2C(=O)N([C@@H](C)CO)C[C@H]1C 37.4%, c1ccc(Nc2nc(NCC3CCCO3)c3ccccc3n2)cc1 (stereo not drawn) 38.2%, CC(C)NC(=O)C1C(c2ccc(C(F)(F)F)cc2)=Nc2ccccc2N1C(=O)c1ccco1 (stereo not drawn) 4.24%, COc1ccc(CN(C)C[C@H]2OCCCC[C@H](C)Oc3ccc(NC(=O)Nc4ccc(F)cc4)cc3C(=O)N([C@@H](C)CO)C[C@@H]2C)cc1 12.2%, CC(=O)Oc1ccc(-c2cc3c(OC(C)=O)cc(OC(C)=O)cc3oc2=O)cc1 13.7% [at 2.6 µM], Cc1ccc(Cl)cc1NC(=O)CCC(=O)O 17%, Cn1c(=O)[nH]c(=O)c2c1[nH]c(=S)n2Cc1ccccc1 -25%, CCOc1ccc(NC(=O)C2CCCN2C(=O)Oc2ccccc2)cc1 (stereo not drawn) 1.06%, CCc1cc(=O)oc2c(CNCc3ccccc3F)c(O)c(Cl)cc12 29.9% [at 5.6 µM], COc1ccc(S(=O)(=O)NC[C@@H]2CC[C@H]3[C@H](CN3Cc3cc(F)ccc3F)O2)cc1 36.2%, CCOC(=O)c1c(NC(=O)COC(=O)CCNS(=O)(=O)c2ccccc2)sc(C(=O)NC)c1C -4.58%, Cc1c(O)ccc2c(CN3CCN(Cc4ccccc4)CC3)cc(=O)oc12 145%, COc1ccc(CN(C)C[C@H]2Oc3c(NC(=O)NC4CCCCC4)cccc3C(=O)N([C@@H](C)CO)C[C@@H]2C)cc1 13.4%, CCOC(=O)c1[nH]c2ccc(Br)cc2c1NC(=O)CCN1CCOCC1 13.7%, Cc1noc(C)c1NC(=O)N(C)C[C@@H]1Oc2c(NC(=O)Nc3ccc(F)cc3)cccc2C(=O)N([C@H](C)CO)C[C@H]1C 45.2%, COc1ccc(NC(=O)N[C@@H]2CC[C@@H](CCn3cc(-c4ccc(F)cc4)nn3)O[C@H]2CO)cc1 32.5%, CCc1c(C)c2cc(Cl)c(O)c(CN3CCCC3)c2oc1=O 20.7%, CCn1cnc2c1c(=O)n(CC(=O)NCC(F)(F)F)c(=O)n2Cc1ccccc1 -0.513%, Cc1nc2ccc(NC(=O)c3ccc(=O)[nH]c3)cc2s1 -4.05%, CCN(Cc1ccc(OC)c(F)c1)C(=O)C1CCCO1 (stereo not drawn) -14.1%, C[C@H](CO)N1C[C@H](C)[C@@H](CN(C)S(=O)(=O)c2ccccc2)Oc2ccc(NC(=O)CCN3CCOCC3)cc2C1=O 17.7%, C[C@@H]1CN([C@@H](C)CO)C(=O)c2cc(NS(=O)(=O)c3ccc(Cl)cc3)ccc2O[C@@H](C)CCCCO[C@@H]1CN(C)C 20.4%
